Among all 360,000 compounds or so, about 2,700 (0.75%) were called active. Only a selection was taken, and actives are over-represented in it overall. Values without a mark were called inactive. Cut-off read from the data, not from the text of the source: active = inhibition above about 4.5%; inactive = the rest.
Each compound was assayed on Methionine sulfoxide reductase A (Bos taurus) (assay: inhibition of methionine sulfoxide reductase A – biochemical, absorbance, bovine, HTS, primary screen (AID 651718;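 note: 0% = vehicle wells with enzyme and 100% = reference inhibitor wells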)). Details: purified bovine MsrA, absorbance read-out; at 15.5 µM; active compounds read high.

| Structure (SMILES) | inhibition |
| --- | --- |
| COC(=O)Cc1nnn2c1[C@H](C)[C@@H](OC)c1cc(Br)ccc1-2 | 0.56% |
| O=C(Cn1nnc(-c2ccccc2)n1)N/N=C/c1ccc(-c2ccc(Cl)cc2)o1 | 1.47% |
| C/C(=N\Nc1nc2ccccc2[nH]1)c1cccs1 | 4.27% |
| CCc1nnc(NC(=O)/C=C/c2ccc(C)o2)s1 | 5.52% (active) |
| C[C@H]1CN([C@@H](C)CO)C(=O)CCCn2nncc2CO[C@@H]1CN(C)C(=O)Nc1ccc(N2CCN(C)CC2)cc1 | -0.42% |
| COc1cc(Nc2nc3ccc(Cl)cc3n3cnnc23)cc(OC)c1OC | -1.86% |
| COC(=O)[C@]12C[C@H](CC(=O)NCc3ccccc3)C(=O)N(CCC3=CCCCC3)C1=C[C@H](C(C)(C)C)O[C@@H]2C | 0.95% |
| Cc1c(C(=O)OCC(=O)N2CCCC2=O)oc2ccccc12 | -1.01% |
| COc1cccc(CNCc2ccc3c(c2)OCO3)c1 | 0.46% |
| Cc1c(C)n2c(SCC(=O)N3CCCC3)nnc2[nH]c1=O | -0.57% |
| CCc1nnc(NC(=O)c2ccco2)s1 | 2.11% |
| CNS(=O)(=O)c1ccc(NC(=O)C2CC(=O)N(c3ccc(Cl)cc3)C2)cc1 (stereo not drawn) | 1.4% |
| CC(C)=C1SC(N2CCN(c3ccc(C)c(Cl)c3)CC2)=NC1=O | -1.4% |
| O=C(NCc1ccccc1)[C@H]1CCCN1C(=O)[C@H]1CCCN1C(=O)c1cc(F)cc(F)c1 | 0.16% |
| CN1CCN(CCC(=O)N/N=C/C=C2\N(C)c3ccccc3C2(C)C)CC1 | 4.78% (active) |
| CC(=O)Nc1ccc2c3c(ccc([N+](=O)[O-])c13)CC2 | 0.76% |
| Nc1ncnc2c1ncn2[C@@H]1O[C@H](C(=O)N[C@@H](CCc2ccccc2)C(=O)NCC(=O)N2CCOCC2)[C@@H](O)[C@H]1O | -0.08% |
| COc1cccc(/C(C)=N/Nc2ncc(Cl)cc2Cl)c1 | 5.21% (active) |
| CC(=O)c1ccc(N2CCN(C(=O)c3ccc4nc[nH]c4c3)CC2)cc1 | 4.75% (active) |
| COCCN(CCOC)S(=O)(=O)NC[C@H]1O[C@@H](n2cnc3c(N)ncnc32)[C@H](O)[C@@H]1O | -0.9% |
| CN(c1ccccc1)S(=O)(=O)c1ccc2[nH]c(=O)[nH]c2c1 | 14.1% (active) |
| O=C(Cc1ccccc1)Nc1ccc(NC(=O)c2cccnc2)cc1 | -0.64% |
| CCOc1ccccc1C(=O)N1CCC[C@@H]1C(=O)N1CCC[C@H]1C(=O)NCc1ccccc1 | 0% |

From PubChem BioAssay AID651718 (The Scripps Research Institute Molecular Screening Center, 2012)
